Experimental data taken from PubChem BioAssay (EPA / NIEHS).
Values joined by “and” are separate entries in the source; they are usually repeats but may differ in a detail not shown here. Identical values can stand only once. Some compounds were tested as several samples or in several runs, with calls that do not always agree. Active and inactive are the calls of the source. Rule for the calls: active = hit-call score of the fitted dose curve at least 0.9, where 1 is the maximum; inactive = score below 0.9.

What was measured:
[1] = target: Transcription factor E2F1 (Homo sapiens) (UniProt Q01094); assay: ATG_E2F_CIS: Attagene CIS-FACTORIAL HepG2 Assay for human E2F Transcription Factor 1 (AID 2282935); conditions: HepG2 Attagene cis-reporter, E2F reporter RNA transcripts; actives raise or lower the signal
Chain of Transcription factor E2F1 (Homo sapiens) (Q01094 whole entry, looked up): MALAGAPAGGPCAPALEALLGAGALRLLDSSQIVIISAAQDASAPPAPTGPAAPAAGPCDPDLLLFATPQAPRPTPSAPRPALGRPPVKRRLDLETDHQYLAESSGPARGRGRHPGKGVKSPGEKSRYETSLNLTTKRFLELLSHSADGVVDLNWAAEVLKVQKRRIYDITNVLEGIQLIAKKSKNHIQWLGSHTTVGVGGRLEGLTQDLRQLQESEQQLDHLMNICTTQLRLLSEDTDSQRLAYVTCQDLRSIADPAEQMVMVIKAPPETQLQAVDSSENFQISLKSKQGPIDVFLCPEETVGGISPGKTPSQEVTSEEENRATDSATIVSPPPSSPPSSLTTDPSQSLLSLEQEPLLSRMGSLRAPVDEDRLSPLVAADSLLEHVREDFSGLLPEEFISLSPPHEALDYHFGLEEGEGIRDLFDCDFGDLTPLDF
Procedure, shortened: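 HepG2 cells transiently transfected with multiplexed cis-element reporter units, dosed for 24 h. Reporter mRNA measured by RT-PCR, 6-FAM primer-extension labeling, HpaI digestion and capillary electrophoresis; bidirectional fit versus DMSO baseline.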

[2] = ATG_E_Box_CIS: Attagene CIS-FACTORIAL HepG2 Assay for human Enhancer Box (E-box) (AID 2282936); conditions: HepG2 E-box cis-reporter transcription, actives raise or lower the signal
Procedure, shortened: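 HepG2 cells transiently transfected with multiplexed cis-element reporter units sensing endogenous transcription factor activity; 24 h compound exposure. Reporter mRNA measured by RT-PCR, 6-FAM primer extension, HpaI digestion and capillary electrophoresis; bidirectional fit versus DMSO.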

[3] = ATG_M_61_CIS: Attagene CIS-FACTORIAL HepG2 Assay for M61 Transcription Factor (Internal Marker) (AID 2282937); conditions: HepG2 Attagene CIS-FACTORIAL M61 internal marker reporter; actives raise or lower the signal
Procedure, shortened: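 Cells were transfected with reporter units under cis-regulatory promoters, treated with chemicals for 24 h, then lysed for RNA. Reporter transcripts were quantified by RT-PCR and capillary electrophoresis, and activity was fitted bidirectionally against DMSO.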

[4] = ATG_EGR_CIS: Attagene CIS-FACTORIAL HepG2 Assay for human Early Growth Response 1 (EGR1) (AID 2282938); conditions: HepG2 Attagene CIS-FACTORIAL EGR reporter mRNA; actives raise or lower the signal
Procedure, shortened: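 Endogenous TF activity in HepG2 liver cells was gauged through cis-promoter reporter constructs transiently transfected. After 24 h dosing, reporter mRNA was quantified by RT-PCR and capillary electrophoresis, and curves fitted in both directions versus DMSO.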

[5] = ATG_M_19_CIS: Attagene CIS-FACTORIAL HepG2 Assay for M19 Transcription Factor (Internal Marker) (AID 2282939); conditions: HepG2 Attagene CIS-FACTORIAL M19 internal marker reporter; actives raise or lower the signal
Procedure, shortened: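 Signals come from fluorescence of labelled reporter-specific PCR fragments resolved by capillary electrophoresis, following 24 h treatment of HepG2 cells transfected with cis-promoter reporter units; activity was fitted in both directions relative to DMSO.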

[6] = ATG_ERE_CIS: Attagene CIS-FACTORIAL HepG2 Assay for Estrogen Response Element (ERE) (AID 2282940); conditions: HepG2 ERE cis-reporter, Attagene RNA transcript; actives raise or lower the signal
Procedure, shortened: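 Fluorescence of capillary-separated, FAM-labelled reporter cDNA fragments indicates reporter mRNA levels in HepG2 cells exposed to chemicals for 24 h. Transient transfection with cis-regulated units; data fitted in both directions against DMSO.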

[7] = ATG_Ets_CIS: Attagene CIS-FACTORIAL HepG2 Assay for human Erythroblast Transformation Specific (ETS) (AID 2282941); conditions: HepG2 ETS cis-reporter transcription, actives raise or lower the signal
Procedure, shortened: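 HepG2 cells transiently transfected with cis-promoter reporter transcription units were dosed for 24 h; reporter mRNA was measured by RT-PCR, 6-FAM primer extension, HpaI digestion and capillary electrophoresis, with bidirectional fitting against DMSO baseline.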

[8] = target: Hepatocyte nuclear factor 3-beta (Homo sapiens) (UniProt Q9Y261); assay: ATG_FoxA2_CIS: Attagene CIS-FACTORIAL HepG2 Assay for human Forkhead box A2 (FOXA2) (AID 2282942); conditions: HepG2 cis-reporter transcription factor activity, 24 h; actives raise or lower the signal
Chain of Hepatocyte nuclear factor 3-beta (Homo sapiens) (Q9Y261 whole entry, looked up): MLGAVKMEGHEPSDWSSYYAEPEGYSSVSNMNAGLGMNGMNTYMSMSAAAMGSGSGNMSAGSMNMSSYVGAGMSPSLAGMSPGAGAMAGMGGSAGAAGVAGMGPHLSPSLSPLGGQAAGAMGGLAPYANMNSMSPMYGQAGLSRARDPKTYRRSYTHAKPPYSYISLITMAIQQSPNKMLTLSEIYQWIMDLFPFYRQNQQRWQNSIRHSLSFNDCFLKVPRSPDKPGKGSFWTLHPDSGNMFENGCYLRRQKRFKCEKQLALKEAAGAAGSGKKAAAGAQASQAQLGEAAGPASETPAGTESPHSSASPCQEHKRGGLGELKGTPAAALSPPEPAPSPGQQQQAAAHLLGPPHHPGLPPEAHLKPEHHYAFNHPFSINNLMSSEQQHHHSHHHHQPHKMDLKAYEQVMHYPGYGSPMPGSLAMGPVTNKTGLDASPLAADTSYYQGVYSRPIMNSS
Procedure, shortened: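 Endogenous transcription factor activity was read in HepG2 cells carrying transiently transfected cis-promoter reporter units. After 24 h dosing, reporter mRNA was quantified by RT-PCR and capillary electrophoresis, and values fitted bidirectionally versus DMSO.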

[9] = ATG_FoxO_CIS: Attagene CIS-FACTORIAL HepG2 Assay for human Forkhead box O (FoxO) (AID 2282943); conditions: HepG2 Attagene cis-reporter, FoxO element, mRNA; actives raise or lower the signal
Procedure, shortened: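 24 h chemical exposure, HepG2 with transient cis-MRTU transfection. RNA extraction, oligo(dT) RT, reporter-specific PCR, primer-extension labelling, HpaI digestion, CE fragment analysis; bidirectional fit, DMSO baseline.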

[10] = ATG_GATA_CIS: Attagene CIS-FACTORIAL HepG2 Assay for human GATA Binding Protein (AID 2282944); conditions: HepG2 GATA cis-element reporter, Attagene multiplex mRNA; actives raise or lower the signal
Procedure, shortened: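 After transfecting HepG2 cells with multiple cis-regulated reporter units, chemicals are dosed for 24 h; isolated RNA undergoes RT-PCR and fluorescent labeling before capillary electrophoresis, with activity expressed against DMSO.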

SMILES	outcome [1]	outcome [2]	outcome [3]	outcome [4]	outcome [5]	outcome [6]	outcome [7]	outcome [8]	outcome [9]	outcome [10]	AC50 [6]	AC50 [1]	AC50 [2]	AC50 [5]	AC50 [7]	AC50 [9]	AC50 [10]
CC(=O)CCC=C(C)CCC=C(C)C	inactive	inactive	inactive	inactive	inactive	inactive	inactive	inactive	inactive	inactive							
CC1=CCC(C(C)C)=CC1	inactive	inactive	inactive	inactive	inactive	inactive	inactive	inactive	inactive	inactive							
CC(CO)c1ccccc1 (stereo unspecified)	inactive	inactive	inactive	inactive	inactive	inactive	inactive	inactive	inactive	inactive							
CCCO	inactive	inactive	inactive	inactive	inactive	inactive	inactive	inactive	inactive	inactive							
NNC(=O)OCc1ccccc1	inactive	inactive	inactive	inactive	inactive	inactive	inactive	inactive	inactive	inactive							
CCCCCCCCCCCCCCCCCC(=O)OCCCCCCCCCCCCCC(C)C	inactive	inactive	inactive	inactive	inactive		inactive	inactive	inactive	inactive	28.7 µM (active)						
C=COCC1CCC(COC=C)CC1 (stereo unspecified)	inactive	inactive	inactive	inactive	inactive	inactive	inactive	inactive	inactive	inactive							
Nc1ccc(O)c(N)c1	inactive	inactive	inactive	inactive	inactive	inactive	inactive	inactive	inactive	inactive							
CCCCCCCCCCCCCC(=O)OCC	inactive	inactive	inactive	inactive	inactive	inactive	inactive	inactive	inactive	inactive							
CCC(C)COC(=O)CC(C)C (stereo unspecified)	inactive	inactive	inactive	inactive	inactive	inactive	inactive	inactive	inactive	inactive							
CC(=N[Si](C)(C)C)O[Si](C)(C)C	inactive	inactive	inactive	inactive	inactive	inactive	inactive	inactive	inactive	inactive							
C#C[C@]1(O)CC[C@H]2[C@@H]3CCc4cc(O)ccc4[C@H]3CC[C@@]21C	inactive	inactive	inactive	inactive	inactive		inactive	inactive	inactive	inactive		60.4 µM (active)	41.2 µM (active) and 29.9 µM (active)	171 µM (active)	100 µM (active)	180 µM (active) and 72.5 µM (active) and 50.9 µM (active)	139 µM (active) and 142 µM (active)
CCCc1ccc(N)cc1	inactive	inactive	inactive	inactive	inactive	inactive	inactive	inactive	inactive	inactive							
COc1ccc(OC)cc1	inactive	inactive	inactive	inactive	inactive	inactive	inactive	inactive	inactive	inactive							
CCCC1CCC(=O)CC1	inactive	inactive	inactive	inactive	inactive	inactive	inactive	inactive	inactive	inactive							
CCCCOCCOCCO	inactive	inactive	inactive	inactive	inactive	inactive	inactive	inactive	inactive	inactive							
CCCCCCCCCCCCS	inactive	inactive	inactive	inactive	inactive	inactive	inactive	inactive	inactive	inactive							
CC(=O)c1cccnc1	inactive	inactive	inactive	inactive	inactive	inactive	inactive	inactive	inactive	inactive							
CCCCCCOC(C)=O	inactive	inactive	inactive	inactive	inactive	inactive	inactive	inactive	inactive	inactive							
Cc1cc(O)c2c(c1)C(=O)c1cc(O)cc(O)c1C2=O	inactive	inactive	inactive	inactive	inactive			inactive		inactive	0.602 µM (active)				19.3 µM (active)	26.2 µM (active)	
CC1=CC[C@@H](C(C)(C)O)CC1	inactive	inactive	inactive	inactive	inactive	inactive	inactive	inactive	inactive	inactive							
COC(=O)c1cccc(C(=O)OC)c1	inactive	inactive	inactive	inactive	inactive	inactive	inactive	inactive	inactive	inactive							
O=C(c1ccc(OCCN2CCCCC2)cc1)c1c(-c2ccc(O)cc2)sc2cc(O)ccc12	inactive	inactive	inactive		inactive		inactive	inactive	inactive	inactive			11.1 µM (active) and 7.95 µM (active)	11.3 µM (active) and 11.1 µM (active)	13.6 µM (active) and 17 µM (active)		
